Test results: PubChem BioAssay (NCI)
Compounds without any hit were thinned out: in the full panel of roughly 79,000, 15% have a hit. Values without a mark were called inactive. Active and inactive are the calls of the source. Rule as the data show it: active = growth inhibition above about 70%; inactive = the rest.

Tests used:
[1] = NCI Yeast Anticancer Drug Screen. Data for the mlh1 strain (AID 171);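 also: 0% = growth of vehicle-treated control cultures of the same strain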; conditions: S. cerevisiae mlh1 strain growth inhibition, active compounds read high
In short: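 Yeast carrying a defined genetic alteration in DNA damage repair or cell cycle control were exposed to test compounds. Growth inhibition was measured relative to vehicle-treated controls.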

[2] = NCI Yeast Anticancer Drug Screen. Data for the sgs1 strain (AID 173);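 also: 0% = growth of vehicle-only control cultures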; conditions: S. cerevisiae sgs1 mutant, active compounds read high
In short: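 Yeast mutant strains carrying defined defects in DNA damage repair or cell cycle control were exposed to test compounds. Growth inhibition was scored against vehicle-treated controls.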

[3] = NCI Yeast Anticancer Drug Screen. Data for the mlh1 rad18 strain (AID 175); conditions: S. cerevisiae mlh1 rad18 strain growth inhibition, active compounds read high
In short: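 Growth inhibition of the yeast strain was measured after compound exposure and expressed relative to vehicle-treated controls. The strain carries defined defects in DNA damage repair.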

[4] = NCI Yeast Anticancer Drug Screen. Data for the rad52 strain (AID 147);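 also: 0% = growth of vehicle-treated control cultures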; conditions: S. cerevisiae rad52 mutant growth inhibition, active compounds read high
In short: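 Yeast strain carrying a DNA damage repair alteration was exposed to test compounds. Growth inhibition was measured relative to vehicle-treated controls.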

[5] = NCI Yeast Anticancer Drug Screen. Data for the wt1 strain (AID 149);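 also: 0% = growth of vehicle-treated wt1 cultures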; conditions: S. cerevisiae wt1 strain (SPY 50644) growth inhibition, active compounds read high
In short: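 Yeast wt1 strain exposed to compounds; growth inhibition measured relative to vehicle-treated controls.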

[6] = NCI Yeast Anticancer Drug Screen. Data for the mgt1 strain (AID 153); conditions: S. cerevisiae mgt1 mutant growth inhibition, active compounds read high
In short: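 Yeast mgt1 strain (DNA repair/cell-cycle alteration panel) exposed to compounds; growth inhibition measured relative to vehicle-treated controls.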

[7] = NCI Yeast Anticancer Drug Screen. Data for the rad50 strain (AID 155);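 also: 0% = growth of vehicle-only cultures of the same strain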; conditions: S. cerevisiae rad50 strain growth inhibition, active compounds read high
In short: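 Yeast carrying a defined DNA repair defect were exposed to test compounds, and growth was compared with vehicle-treated controls to give percent inhibition.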

[8] = NCI Yeast Anticancer Drug Screen. Data for the mec2-1 strain (AID 157); conditions: S. cerevisiae mec2-1 strain, active compounds read high
In short: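 mec2-1 yeast strain, carrying an alteration in DNA damage repair or cell cycle control, was exposed to compounds; growth inhibition was measured relative to vehicle-treated controls.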

[9] = NCI Yeast Anticancer Drug Screen. Data for the rad14 strain (AID 159);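 also: 0% = growth of vehicle-treated control cultures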; conditions: S. cerevisiae rad14 strain growth inhibition, active compounds read high
In short: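 Yeast cells carrying a defined DNA-repair defect were exposed to compounds, and growth inhibition was calculated relative to vehicle-treated control cultures.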

[10] = NCI Yeast Anticancer Drug Screen. Data for the sgs1 mgt1 strain (AID 161);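 also: 0% = growth of cultures given vehicle only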; conditions: S. cerevisiae sgs1 mgt1 strain, active compounds read high
In short: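 Yeast cells carrying a defined DNA-repair defect were exposed to test compounds. Growth inhibition was measured relative to vehicle-treated controls.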

[11] = NCI Yeast Anticancer Drug Screen. Data for the CLN2oe strain (AID 163);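 also: 0% = growth of vehicle-only control cultures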; conditions: S. cerevisiae CLN2oe strain, active compounds read high
In short: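 Yeast cells carrying a defined cell-cycle control alteration were exposed to test compounds. Growth inhibition was scored against vehicle-treated control cultures.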

[12] = NCI Yeast Anticancer Drug Screen. Data for the cln2 rad14 strain (AID 165);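 also: 0% = growth equal to vehicle treated cultures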; conditions: S. cerevisiae cln2 rad14 strain, active compounds read high
In short: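 Yeast carrying cln2 and rad14 alterations (cell cycle control and DNA damage repair) were exposed to compounds. Growth inhibition was measured against vehicle-treated controls.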

[13] = NCI Yeast Anticancer Drug Screen. Data for the bub3 strain (AID 167); conditions: S. cerevisiae bub3 mutant strain, active compounds read high
In short: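 Compounds were applied to a genetically altered yeast strain carrying a cell-cycle control defect. Growth inhibition was scored against vehicle-treated controls.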

[14] = NCI Yeast Anticancer Drug Screen. Data for the wt2 strain (AID 169);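 also: 0% = growth of vehicle-treated yeast cultures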; conditions: S. cerevisiae wt2 strain growth inhibition, active compounds read high
In short: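 Yeast cells were exposed to test compounds, and growth inhibition was measured relative to vehicle-treated controls.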

[15] = NCI Yeast Anticancer Drug Screen. Data for the rad18 strain (AID 177); conditions: S. cerevisiae rad18 mutant growth inhibition, active compounds read high
In short: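 Yeast carrying a defined DNA damage repair alteration were exposed to compounds. Growth inhibition was expressed relative to vehicle-treated controls.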

[16] = NCI Yeast Anticancer Drug Screen. Data for the rad50EPP+ strain (AID 151);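 also: 0% = growth of vehicle-treated control cultures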; conditions: S. cerevisiae rad50 mutant strain, active compounds read high
In short: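 Yeast strain carrying rad50 alteration (rad50EPP+) exposed to compounds; growth inhibition measured relative to vehicle-treated controls.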

[17] = at 5.0 µM (retest, dose inferred, filed as 0.5)
[18] = at 50.0 µM (retest, dose inferred, filed as 5.0)

## COc1cc(C2c3cc4c(cc3OC(Nc3ccccc3)C2C)OCO4)cc(OC)c1O (centres undefined)
[1]; at 1.2 µM
  growth inhibition: -3%
[1]; at 3.7 µM
  growth inhibition: -1%
[1]; at 11.0 µM
  growth inhibition: 0%
[1]; at 33.0 µM
  growth inhibition: -3%
[1]; at 100.0 µM
  growth inhibition: 61%
[2]; at 1.2 µM
  growth inhibition: -1%
[2]; at 3.7 µM
  growth inhibition: 0%
[2]; at 11.0 µM
  growth inhibition: 0%
[2]; at 33.0 µM
  growth inhibition: 2%
[2]; at 100.0 µM
  growth inhibition: 65%
[3]; [17]
  growth inhibition: -1%
[3]; [18]
  growth inhibition: 99% (active)
[3]; at 50.0 µM
  growth inhibition: 92.5% (active)

## CC(O)C(O)C(O)C(/C=N\Nc1ccccc1)=N/Nc1ccccc1 (centres undefined)
[4]; at 1.2 µM
  growth inhibition: 5%
[4]; at 3.7 µM
  growth inhibition: 10%
[4]; at 11.0 µM
  growth inhibition: 12%
[4]; at 33.0 µM
  growth inhibition: 69%
[4]; at 100.0 µM
  growth inhibition: 98% (active)
[5]; at 1.2 µM
  growth inhibition: 4%
[5]; at 3.7 µM
  growth inhibition: 9%
[5]; at 11.0 µM
  growth inhibition: 13%
[5]; at 33.0 µM
  growth inhibition: 8%
[5]; at 100.0 µM
  growth inhibition: 96% (active)
[6]; at 1.2 µM
  growth inhibition: 6%
[6]; at 3.7 µM
  growth inhibition: 9%
[6]; at 11.0 µM
  growth inhibition: 10%
[6]; at 33.0 µM
  growth inhibition: 47%
[6]; at 100.0 µM
  growth inhibition: 99% (active)
[7]; at 1.2 µM
  growth inhibition: 5%
[7]; at 3.7 µM
  growth inhibition: 5%
[7]; [17]
  growth inhibition: 19%
[7]; at 11.0 µM
  growth inhibition: 10%
[7]; at 33.0 µM
  growth inhibition: 63%
[7]; [18]
  growth inhibition: 51%
[7]; at 50.0 µM
  growth inhibition: 97.8% (active)
[7]; at 100.0 µM
  growth inhibition: 98% (active)
[8]; at 1.2 µM
  growth inhibition: -4%
[8]; at 3.7 µM
  growth inhibition: 1%
[8]; [17]
  growth inhibition: -5%
[8]; at 11.0 µM
  growth inhibition: 11%
[8]; at 33.0 µM
  growth inhibition: 46%
[8]; [18]
  growth inhibition: 51%
[8]; at 50.0 µM
  growth inhibition: 58.3%
[8]; at 100.0 µM
  growth inhibition: 98% (active)
[9]; at 1.2 µM
  growth inhibition: -2%
[9]; at 3.7 µM
  growth inhibition: -1%
[9]; at 11.0 µM
  growth inhibition: 4%
[9]; at 33.0 µM
  growth inhibition: 21%
[9]; at 100.0 µM
  growth inhibition: 99% (active)
[10]; [17]
  growth inhibition: 3%
[10]; [18]
  growth inhibition: 56%
[10]; at 50.0 µM
  growth inhibition: 95.5% (active)
[11]; at 1.2 µM
  growth inhibition: -7%
[11]; at 3.7 µM
  growth inhibition: -4%
[11]; at 11.0 µM
  growth inhibition: -5%
[11]; at 33.0 µM
  growth inhibition: 18%
[11]; at 100.0 µM
  growth inhibition: 28%
[12]; [17]
  growth inhibition: 1%
[12]; [18]
  growth inhibition: 49%
[12]; at 50.0 µM
  growth inhibition: 8.25%
[13]; at 1.2 µM
  growth inhibition: -3%
[13]; at 3.7 µM
  growth inhibition: -3%
[13]; [17]
  growth inhibition: -7%
[13]; at 11.0 µM
  growth inhibition: 19%
[13]; at 33.0 µM
  growth inhibition: 24%
[13]; [18]
  growth inhibition: 43%
[13]; at 50.0 µM
  growth inhibition: 69.1%
[13]; at 100.0 µM
  growth inhibition: 30%
[14]; at 1.2 µM
  growth inhibition: 2%
[14]; at 3.7 µM
  growth inhibition: 8%
[14]; at 11.0 µM
  growth inhibition: 10%
[14]; at 33.0 µM
  growth inhibition: 38%
[14]; at 100.0 µM
  growth inhibition: 99% (active)
[1]; at 1.2 µM
  growth inhibition: 3%
[1]; at 3.7 µM
  growth inhibition: 4%
[1]; at 11.0 µM
  growth inhibition: 6%
[1]; at 33.0 µM
  growth inhibition: 68%
[1]; at 100.0 µM
  growth inhibition: 98% (active)
[2]; at 1.2 µM
  growth inhibition: 1%
[2]; at 3.7 µM
  growth inhibition: 10%
[2]; at 11.0 µM
  growth inhibition: 11%
[2]; at 33.0 µM
  growth inhibition: 68%
[2]; at 100.0 µM
  growth inhibition: 98% (active)
[3]; [17]
  growth inhibition: 7%
[3]; [18]
  growth inhibition: 65%
[3]; at 50.0 µM
  growth inhibition: 98.9% (active)
[15]; at 1.2 µM
  growth inhibition: 5%
[15]; at 3.7 µM
  growth inhibition: 9%
[15]; at 11.0 µM
  growth inhibition: 9%
[15]; at 33.0 µM
  growth inhibition: 95% (active)
[15]; at 100.0 µM
  growth inhibition: 99% (active)

## O=C(N=Nc1ccccc1Cl)NNc1ccccc1Cl
[4]; at 1.2 µM
  growth inhibition: 25%
[4]; at 3.7 µM
  growth inhibition: 19%
[4]; at 11.0 µM
  growth inhibition: 13%
[4]; at 33.0 µM
  growth inhibition: 28%
[4]; at 100.0 µM
  growth inhibition: 26%
[5]; at 1.2 µM
  growth inhibition: 4%
[5]; at 3.7 µM
  growth inhibition: 2%
[5]; at 11.0 µM
  growth inhibition: 0%
[5]; at 33.0 µM
  growth inhibition: 5%
[5]; at 100.0 µM
  growth inhibition: 6%
[16]; at 1.2 µM
  growth inhibition: 17%
[16]; at 3.7 µM
  growth inhibition: 19%
[16]; at 11.0 µM
  growth inhibition: 26%
[16]; at 33.0 µM
  growth inhibition: 39%
[16]; at 100.0 µM
  growth inhibition: 20%
[7]; at 1.2 µM
  growth inhibition: 8%
[7]; at 3.7 µM
  growth inhibition: 8%
[7]; [17]
  growth inhibition: -15%
[7]; at 11.0 µM
  growth inhibition: -15%
[7]; at 33.0 µM
  growth inhibition: 14%
[7]; [18]
  growth inhibition: 16%
[7]; at 50.0 µM
  growth inhibition: 44.5%
[7]; at 100.0 µM
  growth inhibition: 13%
[8]; at 1.2 µM
  growth inhibition: -1%
[8]; at 3.7 µM
  growth inhibition: 1%
[8]; [17]
  growth inhibition: -15%
[8]; at 11.0 µM
  growth inhibition: 7%
[8]; at 33.0 µM
  growth inhibition: 6%
[8]; [18]
  growth inhibition: 38%
[8]; at 50.0 µM
  growth inhibition: 21.1%
[8]; at 100.0 µM
  growth inhibition: 12%
[9]; at 1.2 µM
  growth inhibition: -3%
[9]; at 3.7 µM
  growth inhibition: -9%
[9]; at 11.0 µM
  growth inhibition: -2%
[9]; at 33.0 µM
  growth inhibition: 5%
[9]; at 100.0 µM
  growth inhibition: 11%
[10]; [17]
  growth inhibition: -18%
[10]; [18]
  growth inhibition: 8%
[10]; at 50.0 µM
  growth inhibition: 26.8%
[11]; at 1.2 µM
  growth inhibition: 7%
[11]; at 3.7 µM
  growth inhibition: -3%
[11]; at 11.0 µM
  growth inhibition: 6%
[11]; at 33.0 µM
  growth inhibition: 22%
[11]; at 100.0 µM
  growth inhibition: 27%
[12]; [17]
  growth inhibition: -25%
[12]; [18]
  growth inhibition: 45%
[12]; at 50.0 µM
  growth inhibition: 47.1%
[13]; at 1.2 µM
  growth inhibition: 2%
[13]; at 3.7 µM
  growth inhibition: 18%
[13]; [17]
  growth inhibition: -40%
[13]; at 11.0 µM
  growth inhibition: 13%
[13]; at 33.0 µM
  growth inhibition: 15%
[13]; [18]
  growth inhibition: 69%
[13]; at 50.0 µM
  growth inhibition: 49.1%
[13]; at 100.0 µM
  growth inhibition: 11%
[14]; at 1.2 µM
  growth inhibition: 0%
[14]; at 3.7 µM
  growth inhibition: 0%
[14]; at 11.0 µM
  growth inhibition: 3%
[14]; at 33.0 µM
  growth inhibition: 7%
[14]; at 100.0 µM
  growth inhibition: 8%
[1]; at 1.2 µM
  growth inhibition: 0%
[1]; at 3.7 µM
  growth inhibition: -4%
[1]; at 11.0 µM
  growth inhibition: 2%
[1]; at 33.0 µM
  growth inhibition: 5%
[1]; at 100.0 µM
  growth inhibition: 4%
[3]; [17]
  growth inhibition: -7%
[3]; [18]
  growth inhibition: 41%
[3]; at 50.0 µM
  growth inhibition: 21.6%
[15]; at 1.2 µM
  growth inhibition: 16%
[15]; at 3.7 µM
  growth inhibition: 13%
[15]; at 11.0 µM
  growth inhibition: 8%
[15]; at 33.0 µM
  growth inhibition: 3%
[15]; at 100.0 µM
  growth inhibition: 7%
